From PubChem BioAssay (NCI)
About 83,000 compounds went through this panel and 20% of them were active in at least one assay; those are over-represented in the sample as a whole.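 Single-concentration screen, 48 h exposure, 96-well plates. Endpoint: percent growth. Below 10 = active.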 Values without a mark were called inactive. Active and inactive are the calls of the source.

Experiments:
Assay in all cases: NCI-60 one-dose screen, 48 h (100 = growth as untreated, 0 = no growth, -100 = all killed)
Conditions in all cases: 10 µM unless noted
RPMI-8226 leukemia = test system: RPMI-8226 leukemia
OVCAR-8 ovarian = test system: OVCAR-8 ovarian
OVCAR-5 ovarian = test system: OVCAR-5 ovarian
OVCAR-4 ovarian = test system: OVCAR-4 ovarian
SK-OV-3 ovarian = test system: SK-OV-3 ovarian
IGROV1 ovarian = test system: IGROV1 ovarian
OVCAR-3 ovarian = test system: OVCAR-3 ovarian
HS 578T breast = test system: HS 578T breast
NCI/ADR-RES ovarian = test system: NCI/ADR-RES ovarian
SR leukemia = test system: SR leukemia

| Compound | growth (RPMI-8226 leukemia) | growth (OVCAR-8 ovarian) | growth (OVCAR-5 ovarian) | growth (OVCAR-4 ovarian) | growth (SK-OV-3 ovarian) | growth (IGROV1 ovarian) | growth (OVCAR-3 ovarian) | growth (HS 578T breast) | growth (NCI/ADR-RES ovarian) | growth (SR leukemia) [%] |
| --- | --- | --- | --- | --- | --- | --- | --- | --- | --- | --- |
| Clc1ccc2c(NCCCN3CCN(c4nc(N5CCOCC5)nc5ccccc45)CC3)ccnc2c1 | -39.5% (active) | 16.1% | 60.6% | 50.3% | 108% | 50.4% | -40.8% (active) | 17.2% | 25.1% | – |
| CN(C)CCCCNc1ccc(NCCCCN(C)C)c2c1C(=O)c1c(O)ccc(O)c1C2=O | 53.6% | -73.1% (active) | -86% (active) | 64% | 85.6% | -84.5% (active) | 100% | 92% | -68.8% (active) | – |
| C[C@@H](C[C@H](CCOCc1cccnc1)c1ccccc1)c1cc2ccccc2o1 | 75% | 88.6% | 87.8% | 81.6% | 84.7% | 83.8% | 94% | 85.1% | 97.9% | – |
| C[C@@H]1CC[C@@H]2[C@@H]1[C@H](OC(=O)c1ccc3ccccc3c1)[C@]1(C3CCCCC3)C[C@@H](OC(=O)CO)[C@@]2(C)O1 | 31.4% | 18.5% | 89.4% | 55.5% | 75.4% | 71.1% | 73.6% | -32.1% (active) | 14.6% | – |
| Cc1nc2ccccc2c(/C=C/c2ccc(Cl)cc2)c1C(=O)/C=C/c1ccc(Cl)cc1 | -17.4% (active) | 5.4% (active) | -45.6% (active) | 0.984% (active) | 28.4% | -51.8% (active) | -70.6% (active) | -4.76% (active) | -15.4% (active) | – |
| CC(C)n1nc(C#Cc2cccc(O)c2)c2c(N)ncnc21 | -46.9% (active) | -36.4% (active) | -43% (active) | -15% (active) | -62.6% (active) | -68.8% (active) | -19.6% (active) | -28.8% (active) | -29.2% (active) | – |
| NC(=O)CC1(O)C=C(Br)C(=O)C(Br)=C1 | -31.3% (active) | 95.9% | 70.2% | 34.7% | 99.1% | 82.2% | -9.94% (active) | – | – | – |
| COc1ccc(Oc2nc(Nc3ccc(N4CCOCC4)nc3)ncc2NC(=O)c2cc(OC)cc(OC)c2)cc1 | 49% | 77.8% | 105% | 78.2% | 88.6% | 80% | 82.7% | 86.8% | 76% | – |
| COC1=CC(c2ccc[nH]2)=N/C1=C\c1[nH]c(C)c(C(=O)OCCn2cc(CCC[C@@H]3Cc4cc(O)ccc4C4CC[C@]5(C)[C@@H](O)CC[C@H]5C43)nn2)c1C (some centres not stated) | – | 96.3% | – | – | 92.4% | – | 85.5% | 65.1% | 83.2% | 23.8 |
| CS(=O)(=O)c1ccc(-c2nc3cc(Cl)ccc3n2CC(=O)NO)cc1 | 90.9% | 88.3% | 100% | 87.6% | 96.4% | 88.4% | 96.1% | 93.2% | 108% | – |
| Cc1c(C(=O)O[C@H]2[C@@H]3[C@H](C)CC[C@H]3[C@]3(C)O[C@@]2(C2CCCCC2)C[C@H]3OC(=O)CO)ccc2ccccc12 | -40.7% (active) | 28.6% | 61.1% | 39.4% | 62.6% | 63.3% | 29.3% | -29.6% (active) | 8.05% (active) | – |
| COc1ccc(/C=N/NC(=O)Cn2c(-c3ccc(S(C)(=O)=O)cc3)nc3cc(Cl)ccc32)cc1 | 9.21% (active) | 19.7% | 36.8% | 55.5% | 12.6% | 33.3% | -1.53% (active) | 36.8% | 5.86% (active) | – |
| C=C1C(=O)O[C@H]2[C@H]1CC/C(Cn1cc(CNCCc3c[nH]c4ccc(Cl)cc34)nn1)=C\CC[C@@]1(C)O[C@@H]21 | 9.44% (active) | 59.6% | 83.5% | 41.7% | 72.6% | 2.11% (active) | 11.9% | 83.4% | 102% | – |
| CCN1CCN(c2ccc(Nc3cc(-c4cccnc4Nc4c(Cl)c(OC)cc(OC)c4Cl)ncn3)cc2)CC1 | 64.1% | 69.2% | 92.4% | 48.8% | 72.7% | 57.4% | 88.9% | 51.8% | 75.8% | – |
| CC1(C)C(=O)/C(=C\c2cccnc2)C[C@]2(C)[C@H]3CC=C4[C@@H]5C[C@@](C)(C(=O)O)CC[C@]5(C)CC[C@@]4(C)[C@]3(C)CC[C@@H]12 | 71.5% | 89.7% | 107% | 90.6% | 94.9% | 103% | 98.3% | 99.2% | 102% | – |
| COc1ccc(-n2ncn(CCCCCCn3cnn(-c4ccc(OC)cc4)c3=O)c2=O)cc1 | 78.3% | 95.2% | 101% | 84.5% | 99.5% | 90.6% | 98.4% | 93.9% | 89% | – |
| CCO/C=N/C1=C(C#N)C(c2ccc(OC)cc2)c2c(c3ccccc3n(C)c2=O)O1 (configuration not stated) | 102% | 104% | 100% | 98.8% | 99.9% | 101% | 114% | 107% | 108% | – |
| N#Cc1cccc(-c2nc3ccccn3c2NCCN2CCOCC2)c1 | 90.4% | 90.7% | 94.4% | 30% | 86.3% | 97.8% | 96.9% | 96.2% | 98.2% | – |
| C=C(C)[C@@H]1CC[C@]2(CNCCO)CC[C@]3(C)[C@H](CC[C@@H]4[C@@]5(C)CCC(N)[C@@](C)(CO)[C@@H]5CC[C@]43C)[C@@H]12 (some centres not stated) | -45.1% (active) | 10.7% | 63.8% | 46.2% | 75% | 61.6% | -43.4% (active) | 60.9% | 83% | – |
| CCCc1nc2ccccn2c1Nc1ccc(C(=O)NO)cc1 | 76.3% | 78% | 93.7% | 91.1% | 80.9% | 111% | 99.1% | 94.6% | 84.6% | – |
| C=C1C(=O)O[C@H]2[C@H]1CC/C(COC(=O)/C=C/C(=O)NCc1ccc(Cn3c(=O)sn(-c4ccccc4)c3=O)cc1)=C\CC[C@@]1(C)O[C@@H]21 | -32.6% (active) | -0.571% (active) | 35.4% | 25.7% | 75.8% | -25.5% (active) | -77.5% (active) | 77.8% | 94.1% | – |
| O=C(NCc1cccnc1)c1cc(-c2csc3c(=O)cc(N4CCOCC4)oc23)cc2c1OCCO2 | 9.21% (active) | 38% | 31.3% | 50.3% | 8.37% (active) | 7.23% (active) | 34.7% | 8.92% (active) | 89.3% | – |
| NC(=O)c1c(NC(=O)c2ccc(C(F)(F)F)cc2Cl)sc2c1CCC(=O)C2 | -22.7% (active) | 10.2% | -41.9% (active) | -74.7% (active) | -6.73% (active) | -39.2% (active) | -57.4% (active) | -7.87% (active) | -13.9% (active) | – |
| Cc1cc(N(CCCNc2ccnc3cc(Cl)ccc23)Cc2ccccn2)nc(N2CCCC2)n1 | 48.9% | 73.4% | 87.6% | 63.1% | 102% | 87.5% | 88% | 88.9% | 76.7% | – |
| Cc1nc(-c2ccccc2)cc2c(O)c(C(=O)N/N=C/c3ccc(N(C)C)cc3)[nH]c(=O)c12 | -11.6% (active) | 67.3% | 85.4% | 26.6% | 105% | 49.8% | 71% | 73.2% | 66.9% | – |
| CC(C)OC(=O)OCOP(=O)(OCOC(=O)OC(C)C)C1CCCN(O)C1=O (configuration not stated) | 11.8% | 2.91% (active) | 73.4% | 36% | 5.92% (active) | 9.36% (active) | 33.5% | 7.77% (active) | 39.2% | – |
| CCCn1nc(-c2ccccc2)c2c(-c3ccccc3)onc2c1=O | 70.2% | 102% | 87.7% | 79.7% | 83.6% | 72.5% | 91.8% | 67.7% | 68.5% | – |
| NC(=O)c1c(NC(=O)c2ccccn2)sc2c1CCC(=O)C2 | 1.88% (active) | 14.2% | 21.5% | -7.1% (active) | 95.6% | 29.9% | 7.94% (active) | 25.1% | 17.6% | – |
